Measurements taken from PubChem BioAssay (NCI).
The panel holds about 79,000 compounds, 15% with a hit somewhere; the sample as a whole holds those more often. Calls of active or inactive are those of the source. No stated cut-off is given here; in the data, active means growth inhibition above about 70%; inactive means the rest.

Experiments:
[1] = NCI Yeast Anticancer Drug Screen. Data for the rad50 strain (AID 155);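 further: 0% = growth of vehicle-only cultures of the same strain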; conditions: S. cerevisiae rad50 strain growth inhibition; at 50.0 µM; hits give high values
In short: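 Vehicle-treated cultures provide the reference for the growth inhibition reported for compound-exposed, repair-deficient yeast.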

[2] = NCI Yeast Anticancer Drug Screen. Data for the mec2-1 strain (AID 157); conditions: S. cerevisiae mec2-1 strain, at 50.0 µM, hits give high values
In short: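 Readout is yeast growth inhibition, normalised to vehicle-treated controls, in the mec2-1 strain exposed to compound.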

[3] = NCI Yeast Anticancer Drug Screen. Data for the sgs1 mgt1 strain (AID 161);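 further: 0% = growth of cultures given vehicle only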; conditions: S. cerevisiae sgs1 mgt1 strain, at 50.0 µM, hits give high values
In short: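 Compounds are added to genetically altered yeast, and growth is compared with cultures given vehicle alone to give percent inhibition.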

[4] = NCI Yeast Anticancer Drug Screen. Data for the cln2 rad14 strain (AID 165);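 further: 0% = growth equal to vehicle treated cultures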; conditions: S. cerevisiae cln2 rad14 strain, at 50.0 µM, hits give high values
In short: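 Relative to vehicle controls, growth inhibition of compound-treated cln2 rad14 yeast was recorded.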

[5] = NCI Yeast Anticancer Drug Screen. Data for the bub3 strain (AID 167); conditions: S. cerevisiae bub3 mutant strain, at 50.0 µM, hits give high values
In short: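 Mutant yeast screening strain plus compound; vehicle-treated cultures serve as the 0% inhibition reference.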

[6] = NCI Yeast Anticancer Drug Screen. Data for the mlh1 rad18 strain (AID 175); conditions: S. cerevisiae mlh1 rad18 strain growth inhibition; at 50.0 µM; hits give high values
In short: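 Test agents were incubated with a yeast strain of defined genotype (DNA damage repair defect). Inhibition of growth was derived by comparison with vehicle-exposed cultures.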

Measured: growth inhibition

CC(=O)OC(C(=O)N(c1ccccc1)c1ccccc1)c1ccccc1 (stereo unspecified)
inactive: [1] 3.5% | [2] 27.4% | [3] 10.9% | [4] 18.2% | [5] 7.35% | [6] 16.1%

CCN(CC)c1ccc(NC(=O)CCl)cc1
inactive: [1] -3.95% | [2] -12.5% | [3] -13% | [4] 1.45% | [5] -15.8% | [6] 8.2%

O=C(CCCN1CCC2(CC1)NC(=O)c1ccccc1O2)c1ccc(F)cc1
inactive: [1] 23.6% | [2] 10.6% | [3] 55.5% | [4] 48.9% | [5] 36.8% | [6] 21.7%

CCCCCCCCCCCCCCCCOc1cccc(/C(=N/NS(C)(=O)=O)N2CCCCC2)c1
inactive: [1] -16.1% | [2] -30.6% | [3] -8.3% | [4] 1.75% | [5] -16.8% | [6] -5.5%

CCOC(=O)c1cc(=O)c2cccc(C)c2[nH]1
inactive: [1] 2.3% | [2] 10.7% | [3] -0.95% | [4] -9.3% | [5] -2% | [6] 20.6%

N#CC1C[C@@H]2CC3(CCC2CN1C(=O)c1ccccc1)OCCO3 (stereo partly specified)
inactive: [1] 8.25% | [2] -9.6% | [3] -12.1% | [4] -24.6% | [5] 0.9% | [6] -14%

CNC(=O)c1cc(OC)ccc1O
inactive: [1] -25.9% | [2] -9.7% | [3] -4.3% | [4] -32.3% | [5] -3.6% | [6] 12.4%

O=C(O)c1c(Br)c(Br)c(Br)c(Br)c1C(=O)Nc1ccccc1C(F)(F)F
inactive: [1] -8.55% | [2] -11.4% | [3] -2.65% | [4] -2.75% | [5] 8.05% | [6] -12.2%

O=C(O)/C=C/Sc1ccc(Cl)cc1
inactive: [2] 32.5% | [4] 59.9%
active: [1] 76% | [3] 79.3% | [5] 78% | [6] 78.4%

CCCCCCCCCCCCNC
inactive: [1] 38.2% | [2] 30.4% | [3] 61.9% | [4] 30.6% | [5] 62.6% | [6] 44.9%

O=C1C(Cl)=C(N(C(=O)c2ccccc2)C(=O)c2ccccc2)C(=O)c2ccccc21
inactive: [1] 6.6% | [2] -3.7% | [6] -51.6%
active: [3] 83.2% | [4] 74% | [5] 86%

COc1ccc(/C=N/NC(=O)NCCNCCO)cc1
inactive: [1] -16.6% | [2] -31.8% | [3] -32.8% | [4] -13.7% | [5] -39.5% | [6] -17.2%

O=c1ccccc2cccc(O)c12
inactive: [1] 8.25% | [2] 0.2% | [3] -1.35% | [4] -17.4% | [5] 8.15% | [6] 10.3%

Cc1nc2ccc(Br)cc2c(=O)n1-c1ccc(N=Cc2ccccc2Cl)cc1
inactive: [1] 49.8% | [2] 16.5% | [3] 26.6% | [4] 19.6% | [5] 2.6% | [6] 34.8%

O=C1/C(=C/c2cccs2)CCc2ccccc21
inactive: [1] 20.6% | [2] -12.4% | [3] 6.05% | [4] -16.1% | [5] 9.7% | [6] 31.9%

Cc1cc(N)ccc1N=Nc1ccc(S(=O)(=O)CCOS(=O)(=O)O)cc1
inactive: [1] 10.9% | [2] -7.5% | [3] -6.8% | [4] -4.65% | [5] -37.1% | [6] -74.7%

CC1=NN(c2nc(N)nc(CN3CCOCC3)n2)C(C)(C)C1
inactive: [1] 30.1% | [2] 3.5% | [3] 17.4% | [4] 20.6% | [5] 5.75% | [6] -2.05%

CCOC(=O)Cc1nc2ccc3c(c2[nH]c1=O)C(=O)c1ccccc1C3=O
inactive: [1] 34.7% | [2] 30.1% | [3] 17.1% | [4] 29.4% | [5] 33.2% | [6] 67.8%

Cc1c(I)sc(I)c1I
inactive: [1] 39.6% | [2] 1.75% | [3] 30.9% | [4] 12.9% | [5] 4.1% | [6] 12.6%

O=C1C2CC3C(C2)C13
inactive: [1] -1.55% | [2] -6.9% | [3] -8.05% | [4] -5.9% | [5] -10.2% | [6] 11.5%

C=C1CC2(C)C(=O)CCCC2OC1=O (stereo unspecified)
inactive: [1] 4.05% | [2] -0.85% | [3] 10.1% | [4] -14.9% | [5] 4.8% | [6] 4%

COc1ccc(CCc2cc(OC)c(O)c(OC)c2)cc1
inactive: [1] 18.5% | [2] 14.8% | [3] 36% | [4] 19% | [5] 30.1% | [6] 41%

Cc1cc(C)n(-c2ccc([N+](=O)[O-])cn2)n1
inactive: [1] 4.55% | [2] 12% | [3] -1.3% | [4] -8.2% | [5] 9.85% | [6] 5.25%

C=CCN1C(SC)=NC(=O)C1(c1ccccc1)c1ccccc1
inactive: [1] 14.8% | [2] 9.95% | [3] 8.75% | [4] -10.2% | [5] 10.2% | [6] 22.8%

N#Cc1c(N)ncn1C1OC(CO)C(O)C1O (stereo unspecified)
inactive: [1] -17.6% | [2] -7.6% | [3] -20.9% | [4] -16.3% | [5] 0.15% | [6] -13.3%

C=C1CC(C)(Cn2c(N)nc3nc[nH]c3c2=O)OC1=O (stereo unspecified)
inactive: [1] 11.7% | [2] 5.95% | [3] 11.1% | [4] 12.9% | [5] 14.1% | [6] 4.8%

CC1=C(C(=O)Nc2ccccc2C)C(c2ccc(C3C(C(=O)Nc4ccccc4C)=C(C)NC(C)=C3C(=O)Nc3ccccc3C)cc2)C(C(=O)Nc2ccccc2C)=C(C)N1
active: [6] 84.6%
inactive: [1] 65.7% | [2] 65% | [3] 61.2% | [4] 47.8% | [5] 21.6%

COCOc1c(OC)c(C2(O)C(=O)N(C)c3ccccc32)c(OCOC)c(OC)c1C1(O)C(=O)N(C)c2ccccc21 (stereo unspecified)
inactive: [1] 0.9% | [2] 13.8% | [3] -14.9% | [4] -3.9% | [5] 0% | [6] 15.4%

CC(C)CC1=C(O)c2ccccc2C(=O)C1=O
inactive: [1] 11% | [2] -9.7% | [3] -1.45% | [4] -1.6% | [5] 10.4% | [6] -2.4%

COC(=O)C(CC(=O)[C@H]1CC[C@H]2[C@@H]3CC=C4C[C@@H](OC(C)=O)CC[C@]4(C)[C@H]3CC[C@]12C)OC (stereo partly specified)
inactive: [1] 11.8% | [2] 8.6% | [3] 15.2% | [4] 2.45% | [5] -22.4% | [6] 9%

CCCCCCCC/C=C\CCCCCCCC(=O)OCC1CCCO1 (stereo unspecified)
inactive: [1] -6.8% | [2] 4.7% | [3] -26.6% | [4] 69.2% | [5] 33.6% | [6] 4.45%

CSCCC(NC(c1ccccc1)c1ccccc1)[P+](=O)O (stereo unspecified)
inactive: [1] -53.4% | [2] -44.8% | [3] -37.5% | [4] -5.15% | [5] -3.65% | [6] -40.1%

Cc1ccc(S(=O)(=O)c2ccc(C(=O)O)cc2)cc1
inactive: [1] 8.1% | [2] 10.4% | [3] 10.8% | [4] -6.05% | [5] 4.05% | [6] 17%

COC(=O)C12OCC34C(CC5C(C)=C(O)C(=O)CC5(C)C3C(O)C1O)OC(=O)C(OC(C)=O)C24 (stereo unspecified)
active: [1] 81.5% | [3] 80.5% | [4] 79.3% | [5] 79% | [6] 84.2%
inactive: [2] 69.5%

C=C1CC(C2CCC(C)(C)C2)OC1=O (stereo unspecified)
inactive: [1] 13.7% | [2] 8% | [3] 9.15% | [4] 17.3% | [5] 2.15% | [6] -0.8%

O=C(/C(N=Nc1ccccc1)=C(\O)c1ccccc1)c1ccccc1
inactive: [1] -8.15% | [2] -9.7% | [3] 2.45% | [4] 11.8% | [5] 7.05% | [6] -6.2%

COc1cccc(C(=O)C(O)c2cccc(OC)c2OC)c1OC (stereo unspecified)
inactive: [1] 0.6% | [2] -5.45% | [3] 8.2% | [4] 0.15% | [5] -10.6% | [6] -42%

COc1nc(N)c([N+](=O)[O-])c(OC)n1
inactive: [1] -11.9% | [2] -14.8% | [3] -2.7% | [4] -28.2% | [5] -9.85% | [6] -19.4%

Cc1ccc(S(=O)(=O)/C(C#N)=C\N2CCNC2=S)cc1
inactive: [1] -11.7% | [2] -24.3% | [3] -6.4% | [4] 13.5% | [5] 4.4% | [6] -2.25%

COc1ccc2nc3cc([N+](=O)[O-])ccc3c(Nc3ccc(S(=O)(=O)N=C(N)N)cc3)c2c1
inactive: [1] 59.8% | [2] 21.8% | [3] 48.5% | [4] 12.8% | [5] 38.8% | [6] 53.9%

CC(=O)N/N=C/c1ccc([N+](=O)[O-])s1
inactive: [1] 13.3% | [2] 15.1% | [3] 33.3% | [4] -11.8% | [5] 3.55% | [6] 45.5%
